Results reported in ChEMBL document CHEMBL1961873, “Compounds: GSK PKIS; Assays: Nanosyn kinase panel” (2012).

Legend:
[1] = target: Platelet-derived growth factor receptor beta (Homo sapiens) (UniProt P09619); conditions: at 1 µM;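 further: each value is a mean percent inhibition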
[2] = target: Tyrosine-protein kinase FRK (Homo sapiens) (UniProt P42685); conditions: at 0.1 µM
[3] = target: Tyrosine-protein kinase FRK (Homo sapiens) (UniProt P42685); conditions: at 1 µM
[4] = target: Protein-tyrosine kinase 2-beta (Homo sapiens) (UniProt Q14289); conditions: at 0.1 µM
[5] = target: Protein-tyrosine kinase 2-beta (Homo sapiens) (UniProt Q14289); conditions: at 1 µM
[6] = target: Proto-oncogene tyrosine-protein kinase receptor Ret (Homo sapiens) (UniProt P07949); conditions: at 0.1 µM
[7] = target: Proto-oncogene tyrosine-protein kinase receptor Ret (Homo sapiens) (UniProt P07949); conditions: at 1 µM
[8] = system: Proto-oncogene tyrosine-protein kinase receptor Ret (Homo sapiens), P07949 [V804L]; conditions: at 0.1 µM
[9] = system: Proto-oncogene tyrosine-protein kinase receptor Ret (Homo sapiens), P07949 [V804L]; conditions: at 1 µM
[10] = system: Proto-oncogene tyrosine-protein kinase receptor Ret (Homo sapiens), P07949 [Y791F]; conditions: at 0.1 µM
Sequence of Proto-oncogene tyrosine-protein kinase receptor Ret (Homo sapiens), P07949 [Y791F] (P07949 whole entry Y791F): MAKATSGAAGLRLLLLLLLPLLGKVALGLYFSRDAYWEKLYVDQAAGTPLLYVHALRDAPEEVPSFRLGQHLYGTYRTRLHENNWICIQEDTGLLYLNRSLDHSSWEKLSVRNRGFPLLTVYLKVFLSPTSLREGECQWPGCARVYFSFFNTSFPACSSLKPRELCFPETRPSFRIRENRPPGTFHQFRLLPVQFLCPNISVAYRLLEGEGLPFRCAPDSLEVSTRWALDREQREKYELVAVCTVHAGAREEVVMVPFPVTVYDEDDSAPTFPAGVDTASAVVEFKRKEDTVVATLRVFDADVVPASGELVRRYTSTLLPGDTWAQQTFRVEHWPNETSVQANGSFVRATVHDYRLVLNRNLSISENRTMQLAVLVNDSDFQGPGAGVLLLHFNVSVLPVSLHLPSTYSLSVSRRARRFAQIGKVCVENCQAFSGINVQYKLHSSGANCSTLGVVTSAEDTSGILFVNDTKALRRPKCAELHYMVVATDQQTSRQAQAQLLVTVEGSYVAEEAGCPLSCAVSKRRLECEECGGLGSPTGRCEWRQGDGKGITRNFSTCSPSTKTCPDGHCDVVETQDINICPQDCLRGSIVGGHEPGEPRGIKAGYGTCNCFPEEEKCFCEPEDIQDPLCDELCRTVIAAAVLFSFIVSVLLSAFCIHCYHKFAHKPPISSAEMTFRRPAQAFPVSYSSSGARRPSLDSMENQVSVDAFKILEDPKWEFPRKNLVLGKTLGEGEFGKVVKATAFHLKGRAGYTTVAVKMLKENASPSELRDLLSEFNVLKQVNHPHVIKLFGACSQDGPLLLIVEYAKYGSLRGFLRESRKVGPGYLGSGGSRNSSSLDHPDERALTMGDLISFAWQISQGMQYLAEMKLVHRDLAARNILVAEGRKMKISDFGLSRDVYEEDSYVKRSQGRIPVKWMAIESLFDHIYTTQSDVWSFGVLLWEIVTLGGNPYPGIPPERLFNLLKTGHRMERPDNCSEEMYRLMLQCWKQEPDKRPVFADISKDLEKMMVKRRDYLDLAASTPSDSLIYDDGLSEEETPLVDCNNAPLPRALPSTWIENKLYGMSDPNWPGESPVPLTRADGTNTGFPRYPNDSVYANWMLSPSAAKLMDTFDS

Sequence of Protein-tyrosine kinase 2-beta (Homo sapiens) (Q14289 whole entry, looked up): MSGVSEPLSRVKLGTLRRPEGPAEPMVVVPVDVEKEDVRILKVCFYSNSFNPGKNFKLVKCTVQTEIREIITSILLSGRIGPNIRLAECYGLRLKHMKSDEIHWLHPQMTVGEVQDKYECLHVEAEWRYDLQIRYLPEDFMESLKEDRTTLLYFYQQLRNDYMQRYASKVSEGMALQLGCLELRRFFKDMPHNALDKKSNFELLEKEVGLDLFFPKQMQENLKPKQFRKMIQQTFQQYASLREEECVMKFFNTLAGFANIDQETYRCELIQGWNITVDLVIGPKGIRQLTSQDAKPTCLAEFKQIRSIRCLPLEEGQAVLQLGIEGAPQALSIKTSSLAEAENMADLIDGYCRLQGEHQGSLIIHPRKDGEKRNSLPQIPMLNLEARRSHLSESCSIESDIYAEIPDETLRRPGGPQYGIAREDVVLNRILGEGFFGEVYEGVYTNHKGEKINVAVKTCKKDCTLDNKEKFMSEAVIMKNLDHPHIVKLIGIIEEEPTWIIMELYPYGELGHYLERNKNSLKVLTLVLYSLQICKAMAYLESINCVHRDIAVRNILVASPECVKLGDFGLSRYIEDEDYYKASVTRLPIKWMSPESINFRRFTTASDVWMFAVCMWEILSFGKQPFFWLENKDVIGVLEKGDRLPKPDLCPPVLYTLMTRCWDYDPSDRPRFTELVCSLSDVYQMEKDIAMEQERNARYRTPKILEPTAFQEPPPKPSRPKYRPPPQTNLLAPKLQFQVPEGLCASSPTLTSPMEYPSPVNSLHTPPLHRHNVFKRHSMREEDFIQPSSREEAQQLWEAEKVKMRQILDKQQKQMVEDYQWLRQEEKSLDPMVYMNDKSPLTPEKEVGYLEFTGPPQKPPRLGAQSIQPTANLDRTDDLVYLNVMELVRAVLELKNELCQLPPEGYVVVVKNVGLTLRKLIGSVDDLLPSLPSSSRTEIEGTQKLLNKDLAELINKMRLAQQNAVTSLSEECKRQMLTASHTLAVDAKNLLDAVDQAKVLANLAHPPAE
Sequence of Tyrosine-protein kinase FRK (Homo sapiens) (P42685 whole entry): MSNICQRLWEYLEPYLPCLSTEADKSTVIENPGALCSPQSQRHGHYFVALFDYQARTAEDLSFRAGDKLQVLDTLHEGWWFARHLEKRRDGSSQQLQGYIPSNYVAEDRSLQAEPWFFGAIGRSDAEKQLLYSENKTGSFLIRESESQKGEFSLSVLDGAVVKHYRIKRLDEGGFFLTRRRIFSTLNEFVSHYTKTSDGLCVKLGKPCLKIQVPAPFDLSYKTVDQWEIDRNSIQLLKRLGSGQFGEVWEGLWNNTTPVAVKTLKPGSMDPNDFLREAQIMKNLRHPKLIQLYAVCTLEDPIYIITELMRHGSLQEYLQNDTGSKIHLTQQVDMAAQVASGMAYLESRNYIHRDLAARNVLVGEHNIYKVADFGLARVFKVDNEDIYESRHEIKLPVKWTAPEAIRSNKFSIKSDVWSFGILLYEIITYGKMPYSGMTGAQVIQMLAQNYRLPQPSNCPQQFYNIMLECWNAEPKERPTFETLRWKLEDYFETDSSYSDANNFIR
Sequence of Proto-oncogene tyrosine-protein kinase receptor Ret (Homo sapiens), P07949 [V804L] (P07949 whole entry V804L): as the sequence (P07949 whole entry Y791F) above, with F791Y, V804L counted along it
Sequence of Platelet-derived growth factor receptor beta (Homo sapiens) (P09619 whole entry): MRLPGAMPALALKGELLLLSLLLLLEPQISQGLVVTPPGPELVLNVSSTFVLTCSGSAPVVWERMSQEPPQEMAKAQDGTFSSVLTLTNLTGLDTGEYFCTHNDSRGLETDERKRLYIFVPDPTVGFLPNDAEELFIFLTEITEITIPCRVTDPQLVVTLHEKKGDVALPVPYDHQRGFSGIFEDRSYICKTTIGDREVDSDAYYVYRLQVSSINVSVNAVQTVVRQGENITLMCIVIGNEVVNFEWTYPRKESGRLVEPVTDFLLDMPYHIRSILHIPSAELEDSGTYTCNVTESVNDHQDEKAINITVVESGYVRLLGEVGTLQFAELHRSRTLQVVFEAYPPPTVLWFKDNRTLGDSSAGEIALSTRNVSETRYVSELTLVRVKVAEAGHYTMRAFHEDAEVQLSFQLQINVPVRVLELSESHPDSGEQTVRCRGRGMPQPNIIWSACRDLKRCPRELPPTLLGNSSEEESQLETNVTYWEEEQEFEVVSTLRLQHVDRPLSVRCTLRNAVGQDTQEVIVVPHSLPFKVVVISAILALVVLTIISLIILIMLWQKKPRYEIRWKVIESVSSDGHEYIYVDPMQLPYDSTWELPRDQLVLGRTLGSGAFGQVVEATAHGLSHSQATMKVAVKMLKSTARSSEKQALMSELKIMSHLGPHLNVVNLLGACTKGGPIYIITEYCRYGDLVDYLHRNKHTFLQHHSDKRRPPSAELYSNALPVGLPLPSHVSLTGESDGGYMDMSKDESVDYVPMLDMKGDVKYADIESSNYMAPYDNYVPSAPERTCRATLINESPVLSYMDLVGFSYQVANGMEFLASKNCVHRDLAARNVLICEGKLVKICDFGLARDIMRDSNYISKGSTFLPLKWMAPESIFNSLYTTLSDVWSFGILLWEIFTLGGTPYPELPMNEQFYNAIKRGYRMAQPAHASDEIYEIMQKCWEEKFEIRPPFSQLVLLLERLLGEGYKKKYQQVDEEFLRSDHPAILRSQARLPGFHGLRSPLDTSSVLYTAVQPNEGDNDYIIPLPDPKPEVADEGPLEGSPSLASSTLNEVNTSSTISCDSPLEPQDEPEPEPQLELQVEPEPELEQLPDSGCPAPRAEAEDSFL
Sequence of Proto-oncogene tyrosine-protein kinase receptor Ret (Homo sapiens) (P07949 whole entry): as the sequence (P07949 whole entry Y791F) above, with F791Y counted along it

SMILES	inhibition [1] [%]	inhibition [2] [%]	inhibition [3] [%]	inhibition [4] [%]	inhibition [5] [%]	inhibition [6] [%]	inhibition [7] [%]	inhibition [8] [%]	inhibition [9] [%]	inhibition [10] [%]
Cc1cc(-c2ccco2)cc(C)c1/C=C/c1cncc(-c2nn[nH]n2)c1	2.67	-0.44	-0.05	1.24	0	1.88	3.21	8.81	1.72	2.21
COc1cccc(COc2cc(-n3cnc4ccccc43)sc2C(N)=O)c1	8.32	0	0.01	-3.42	-2.02	0.11	7.33	0.81	0.07	0.47
Fc1ccc(-c2ncn(C3CCNCC3)c2-c2ccnc(Oc3ccccc3)n2)cc1	5.68	1.48	1.29	4.92	6.66	3.19	7.03	1.33	5.85	1.85
CCn1c(-c2nonc2N)nc2c(C#CC(C)(C)O)ncc(OC[C@@H]3CCCN3)c21	47.2	-0.88	0.68	1.89	23	3.87	25.2	0.45	2.53	3
CCn1c(-c2nonc2N)nc2c(C#CC(C)(C)O)nc(O[C@@H](CN)c3ccccc3)cc21	79.5	-0.39	0.63	27	80.1	41.7	90	9.12	47.7	41.8
COc1cccc(-n2ncc3c(N/N=C/c4ccncc4)ncnc32)c1	81.2	2.72	5.75	11.5	16.5	9.73	50.3	7.23	31.1	18.4
NC(=O)c1sc(-n2cnc3cc(C(F)(F)F)ccc32)cc1OCc1ccccc1Br	5.82	0.62	-0.62	3.52	-2.94	5.91	2.23	1.83	11.6	2.29
